“And” between values parts separate entries of the source, which are not always exact repeats. Equal entries are not always repeated. Hit rate of the full screen: of about 5,500 compounds, about 2,000 (36%) were called active. About 18% were inconclusive and are not listed. No stated cut-off is given here; in the data, active means normalized growth mostly below about 0.91 (no sharp cut-off); inconclusive means no clear call, values can overlap the other calls; inactive means mostly above about 0.92. This is one part of the list. Some compounds were tested as several samples or in several runs, with calls that do not always agree.
Test: chemical genetic growth profiling, strain panel (AID 1159580);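 further: tested at 20 µM; growth read once vehicle control cultures reached saturation at 30 °C; 1 = growth at the plate median or of vehicle wells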
Conditions: S. cerevisiae deletion strains, growth OD

Measured: normalized growth

O=c1c2ccccc2[se]n1-c1ccccc1
inactive: locus YAL040C, strain CLN3, stronger effect = lower value 0.981 | locus YBR171W, strain sec66, stronger effect = lower value 0.927 | locus YBR229C, strain ROT2, stronger effect = lower value 1.02 | locus YCL061C, strain MRC1 (second series), stronger effect = lower value 0.952 | locus YDL185W, strain tfp1, stronger effect = lower value 0.999 | locus YDR363W, strain ESC2, stronger effect = lower value 0.988 | locus YER002W, strain NOP16, stronger effect = lower value 0.999 | locus YER111C, strain swi4, stronger effect = lower value 0.937 | locus YJL187C, strain SWE1 (second series), stronger effect = lower value 0.907 | locus YJR066W, strain TOR1, stronger effect = lower value 0.883
active: locus YAL021C, strain ccr4, stronger effect = lower value 0.0697 | locus YAL026C, strain drs2, stronger effect = lower value 0.0626 | locus YAL030W, strain snc1, stronger effect = lower value 0.057 | locus YBL061C, strain skt5, stronger effect = lower value 0.0616 | locus YBR009C, strain hhf1, stronger effect = lower value 0.067 | locus YBR021W, strain FUR4, stronger effect = lower value 0.0951 | locus YBR023C, strain chs3, stronger effect = lower value 0.0842 | locus YBR231C, strain swc5, stronger effect = lower value 0.129 | locus YBR279W, strain paf1, stronger effect = lower value 0.0647 | locus YCL011C, strain gbp2, stronger effect = lower value 0.057 | locus YCL016C, strain dcc1, stronger effect = lower value 0.102 | locus YCL029C, strain bik1, stronger effect = lower value 0.873 | locus YCL061C, strain MRC1, stronger effect = lower value 0.0738 | locus YCL069W, strain vba3, stronger effect = lower value 0.0606 | locus YCR088W, strain abp1, stronger effect = lower value 0.0595 | locus YDL005C, strain med2, stronger effect = lower value 0.071 | locus YDL035C, strain GPR1, stronger effect = lower value 0.0537 | locus YDL040C, strain nat1, stronger effect = lower value 0.909 | locus YDL074C, strain BRE1, stronger effect = lower value 0.0969 | locus YDL101C, strain DUN1, stronger effect = lower value 0.869 | locus YDL134C, strain PPH21, stronger effect = lower value 0.0461 | locus YDL192W, strain arf1, stronger effect = lower value 0.0608 | locus YDR001C, strain nth1, stronger effect = lower value 0.0663 | locus YDR069C, strain doa4, stronger effect = lower value 0.0621 | locus YDR101C, strain arx1, stronger effect = lower value 0.437 | locus YDR137W, strain rgp1, stronger effect = lower value 0.754 | locus YDR159W, strain sac3, stronger effect = lower value 0.854 | locus YDR162C, strain NBP2, stronger effect = lower value 0.054 | locus YDR195W, strain ref2 1.46 [resistant] | locus YDR297W, strain sur2, stronger effect = lower value 0.06 | locus YDR318W, strain mcm21, stronger effect = lower value 0.0683 | locus YDR334W, strain swr1, stronger effect = lower value 0.0625 | locus YDR335W, strain msn5, stronger effect = lower value 0.574 | locus YDR388W, stronger effect = lower value 0.0602 | locus YDR392W, strain spt3, stronger effect = lower value 0.0762 | locus YDR502C, strain sam2, stronger effect = lower value 0.0635 | locus YEL003W, strain gim4, stronger effect = lower value 0.106 | locus YEL037C, strain rad23, stronger effect = lower value 0.0632 | locus YEL061C, strain CIN8 (second series), stronger effect = lower value 0.0621 | locus YEL061C, strain CIN8, stronger effect = lower value 0.0485 | locus YER015W, strain faa2, stronger effect = lower value 0.0679 | locus YER016W, strain bim1, stronger effect = lower value 0.147 | locus YER110C, stronger effect = lower value 0.0784 | locus YER155C, strain BEM2 (second series), stronger effect = lower value 0.0943 | locus YER155C, strain BEM2, stronger effect = lower value 0.0677 | locus YER167W, strain BCK2, stronger effect = lower value 0.0545 | locus YFR010W, strain ubp6, stronger effect = lower value 0.07 | locus YGL078C, strain dbp3, stronger effect = lower value 0.0555 | locus YGL086W, strain mad1, stronger effect = lower value 0.062 | locus YGL167C, strain pmr1, stronger effect = lower value 0.0891 | locus YGL173C, strain kem1, stronger effect = lower value 0.0711 | locus YGL227W, strain vid30, stronger effect = lower value 0.0629 | locus YGL240W, strain doc1, stronger effect = lower value 0.0921 | locus YGL248W, strain PDE1, stronger effect = lower value 0.0477 | locus YGL253W, strain hxk2, stronger effect = lower value 0.0553 | locus YGR135W, strain pre9, stronger effect = lower value 0.0669 | locus YGR252W, strain gcn5, stronger effect = lower value 0.162 | locus YHR013C, strain ard1, stronger effect = lower value 0.11 | locus YHR027C, strain rpn1, stronger effect = lower value 0.0642 | locus YHR030C, strain SLT2, stronger effect = lower value 0.0507 and 0.0959 | locus YHR079C, strain IRE1 (second series), stronger effect = lower value 0.65 | locus YHR079C, strain IRE1, stronger effect = lower value 0.12 | locus YHR094C, strain hxt1, stronger effect = lower value 0.0617 | locus YHR129C, strain ARP1, stronger effect = lower value 0.0594 | locus YHR142W, strain chs7, stronger effect = lower value 0.0813 | locus YHR200W, strain rpn10, stronger effect = lower value 0.0601 | locus YIL066C, strain RNR3, stronger effect = lower value 0.0543 | locus YIL073C, strain SPO22, stronger effect = lower value 0.114 | locus YIL125W, strain kgd1, stronger effect = lower value 0.0566 | locus YIR030C, strain dcg1, stronger effect = lower value 0.0629 | locus YJL092W, strain hpr5, stronger effect = lower value 0.0617 | locus YJL095W, strain BCK1 (second series), stronger effect = lower value 0.0731 | locus YJL095W, strain BCK1, stronger effect = lower value 0.12 and 0.111 | locus YJL115W, strain asf1, stronger effect = lower value 0.0858 | locus YJL129C, strain trk1, stronger effect = lower value 0.769 | locus YJL134W, strain LCB3, stronger effect = lower value 0.0503 | locus YJL154C, strain vps35, stronger effect = lower value 0.0602 | locus YJL164C, strain tpk1, stronger effect = lower value 0.0617 | locus YJL166W, strain qcr8, stronger effect = lower value 0.0635 | locus YJL168C, strain set2, stronger effect = lower value 0.0616 | locus YJR043C, strain POL32, stronger effect = lower value 0.0678
0.0627 (active) and 0.948 (inactive): locus YAL013W, strain DEP1, stronger effect = lower value
0.0595 (active) and 0.975 (inactive): locus YGR078C, strain PAC10, stronger effect = lower value
0.0625 (active) and 0.862 (inactive): locus YGR229C, strain SMI1, stronger effect = lower value
0.0598 (active) and 0.956 (inactive): locus YDR150W, strain NUM1, stronger effect = lower value
